# Hits are enriched below; roughly 19% of the tested compounds scored in any of these assays.
# Pf growth 96h: P. falciparum growth inhibition at 96 hour, primary screen for plastid delayed-death inhibitors; 320,000 compounds, 6.9% hits; AID 504834; P. falciparum luciferase reporter growth, 96 h; Potency, µM (series often up to 28.7 µM), for inactives: at the top dose activity change, negative = inhibition, usual class: inhibitors; further: potency means the concentration at half of the fitted maximal effect; on the % scale 0 is the no-effect control and ±100 the full control effect
#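 Plates of compound plus infected erythrocytes (2% hematocrit, 0.05% parasitemia final) incubate 96 hours, 37 C, 5% CO2. Detection reagent added; reduced luminescence from the parasites' luciferase reporter flags inhibition.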
# CHX counter: affects cycloheximide protein synthesis inhibition readout, counter-screen; cell reporter, cycloheximide protein synthesis inhibition counterscreen; max response, %; 300,000 compounds, 12% hits; in the data active means max response mostly above about 13%, no sharp cut-off; inactive means mostly below about 14%; further: read at 38.3 µM for the half of the compounds with a filed dose; 0% is about no effect
# Pf growth 48h: P. falciparum growth inhibition at 48 hours (one generation). P. falciparum luciferase growth in erythrocytes, 48 h. Potency, µM (doses to about 28.7 µM), without a hit: at the highest dose activity change, negative = inhibition, usual class: inhibitors. 310,000 compounds, 5.9% hits. AID 504832; further: potency means the concentration at half of the fitted maximal effect; on the % scale 0 is the no-effect control and ±100 the full control effect
#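 Luminescence readout; reporter = integrated firefly luciferase in P. falciparum. RBC culture at 2% hematocrit, 0.1% parasitemia final, 37 C/5% CO2; decreased signal taken as growth inhibition.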
# Marburg entry inh: inhibitors of Marburg virus binding or cell entry. Potency, µM (top dose mostly 37.8 µM), inactives show at the highest dose activity change, negative = inhibition, most hits filed as inhibitors. AID 540276. Marburg virus pseudotyped entry inhibition, cell reporter. 300,000 compounds, 1.8% hits; calls by dose curve; tested in HEK293 cells; further: potency means the concentration at half of the fitted maximal effect; on the % scale 0 is the no-effect control and ±100 the full control effect
# Shiga toxin inh: blocks Shiga toxin action in Vero cells. Vero cells, Shiga toxin protein synthesis inhibition reporter. inhibition, % at 38.7 µM. 290,000 compounds, 9.2% hits. AID 2315; in the data active means inhibition mostly above about 28%, no sharp cut-off; inactive means mostly below about 43%; further: 0% is about no effect
# Lassa entry inh: blocks Lassa virus binding to or entry into cells; Lassa virus pseudotype entry inhibition, cell reporter; Potency, µM (titrated, usually from 37.9 µM), for inactives: at the highest dose activity change, negative = inhibition, usual class: inhibitors; 300,000 compounds, 1.2% hits; calls by dose curve; tested in HEK293 cells; further: potency means the concentration at half of the fitted maximal effect; on the % scale 0 is the no-effect control and ±100 the full control effect; nearly all actives have a fitted effect of over 50% in size
# Starred values were filed as active, the others as inactive; i = inactive; u = inconclusive; x = no result given; [ ] = dose if it differs, or a comment. Unless noted, the call rests on the fitted dose curve; in most records, active means well fitted inhibition curve with a large enough effect; inconclusive means small, poorly fitted or top-dose-only effect, or another doubt; inactive means no such curve, though single readings can be large or run the other way.
SMILES,Pf growth 96h,CHX counter,Pf growth 48h,Marburg entry inh,Shiga toxin inh,Lassa entry inh
O=c1[nH]c(/C=C/c2ccc(OC(F)F)cc2)nc2c1cnn2-c1ccccc1,5%,-1,-4%,1%[46.1 µM],19,u
C=CCn1c(SCC(=O)c2ccc(O)c(O)c2)nnc1-c1ccc(C)cc1,26%,x,u,x,x,x
O=S(=O)(Nc1nc2ccccc2nc1Cl)c1ccc(F)cc1,u,-2,3%,x,2,x
CCOCCCNC(=O)C1CCN(Cc2cccc(OCc3ccccc3)c2)CC1,-28%,7,-18%,2%,1,2%
O=C(Nc1nncs1)c1ccc(N2C(=O)C3C4C=CC(C4)C3C2=O)cc1 (stereo not drawn),-1%,15,16%,0%,7,u
CCc1ccc(N2CC(C(=O)Nc3nc4ccc(S(C)(=O)=O)cc4s3)CC2=O)cc1 (stereo not drawn),u,17*,17%,2%[46.1 µM],67*,8%[46.1 µM]
Cc1ccc(OCCN2C(=O)c3ccccc3C2=O)cc1,73%,31*,x,15%,108*,2%
Cc1ccc(OCC(=O)NNC(=S)NC(=O)C2CC2)c(C)c1,15µM*,7,u,x,-3,x
COc1ccc2sc(N(CCCN(C)C)C(=O)c3ccc(S(=O)(=O)N4CCc5ccccc5C4)cc3)nc2c1,u,x,u,u,x,3.5µM*
COc1cccc(/C=C/C(=O)c2c(O)cc(C)oc2=O)c1O,-12%,23,x,u,97,-11%
O=C(NNC(=O)c1ccc(Cl)cc1Cl)c1csc(-c2cccnc2)n1,8%,19*,49%,x,22,x
CC(C)c1ccccc1-n1c(SCC(=O)N2CCN(c3ccccc3)CC2)nnc1-c1cccnc1,8.3µM*,-3,u,u,-14,-19%
CCC(=O)c1ccc(N2CCN(C(=O)c3cc([N+](=O)[O-])ccc3N3CCN(C)CC3)CC2)c(F)c1,9.3µM*,0,u,u,29,-16%
O=C(CSCC(=O)N1CCOCC1)Nc1nc(-c2ccccc2)cs1,-17%,35*,-6%,u,84*,u
Cc1ccc(C)c(OCC(=O)Nc2nonc2NC(=O)COc2cc(C)ccc2C)c1,3%,-1,u,-7%,-13,-1%
Cc1cc(O)ccc1N=Cc1c(C(F)(F)F)[nH][nH]c1=O,u,-1,u,x,22,x
NC(=O)c1ccc(-n2nnnc2SCC(=O)NC2CCCCC2)cc1,13µM*,-4,27%,9%[46.1 µM],-4,5%[46.1 µM]
CCCCC(=O)N1CCCC(C)C1 (stereo not drawn),1%,43,0%,0%[46.1 µM],86,-6%
Cc1[nH]c(=O)[nH]c(=O)c1S(=O)(=O)Nc1ccc(Cl)c([N+](=O)[O-])c1,-18%,-4,40%,6%,-18,4%
Cc1ccc2c(=O)cc(C(=O)Nc3nc4ccc(Cl)cc4s3)oc2c1,x,x,x,0%[46.1 µM],x,2%[46.1 µM]
CC(=O)N1N=C(c2cccc([N+](=O)[O-])c2)OC1c1cccc(Br)c1 (stereo not drawn),u,6,u,-20%[46.1 µM],-11,-21%
Cc1ccc(C)c(-n2c(CNc3ccc(F)cc3)nnc2SCC(N)=O)c1,80%,-3,-29%,0%,-16,1%
O=C(NNC(=O)c1ccc2ncccc2c1)c1ccc(Cl)cc1,22%,1,15%,-4%,17,-27%
Cn1c(=NC(=O)c2cccc([N+](=O)[O-])c2)sc2ccccc21,i,27*,i,21%[46.1 µM],119*,x
O=C(/C=C\NCC(=O)c1ccccc1)c1ccc2ccccc2c1,37%,12*,3%,-15%,52*,10%
SMILES,Pf growth 96h,CHX counter,Pf growth 48h,Marburg entry inh,Shiga toxin inh,Lassa entry inh
Cc1ccc(C)c(NCc2ccccc2CO)c1,17%,-1,0%,-5%[46.1 µM],24,-1%
Cc1nnc2c3cnn(-c4ccc(Cl)cc4)c3ncn12,2%,27*,96%,1%,77*,x
CC(C)(C)NNC(=S)Nc1cccc(F)c1,8.3µM*,2,10µM*,6%[14.2 µM],3,-14%
COc1ccc(C)cc1NC(=O)CNC(=O)Cn1ccc2ccccc2c1=O,0%,5,-21%,u,-9,0%
COc1cccc(C2c3[nH]c4ccccc4c3C[C@H]3C(=O)N(C4CCN(Cc5ccccc5)CC4)CC(=O)N23)c1 (stereo partly drawn),3.7µM*,-2,4.7µM*,x,-5,x
O=C(N/N=C/c1ccc(F)cc1)c1ccccc1,21%,33*,102%,x,126*,x
CCC(C)c1ccc(NC(=O)c2c([N+](=O)[O-])cnn2CC)cc1 (stereo not drawn),5.2µM*,20*,-47%,-18%,44,-6%
COc1ccc(-c2nc(CN(C)C(C)c3ccon3)c(C)o2)c(C)c1C (stereo not drawn),22%,7,u,u,13,-35%
CC(C)C1CC(CCN)(c2ccccc2)CCO1 (stereo not drawn),-16%,-1,u,x,-18,x
COc1ccc(CSc2nc3ccccc3c(=O)[nH]2)cc1F,u,9,1%,x,-19,x
COc1ccc(/C=N\NC(=O)c2ccccc2[N+](=O)[O-])cc1COc1c(F)c(F)c(F)c(F)c1F,-10%,11,36%,u,6,-15%
CCOC(=O)Cn1cnc2c(cnn2-c2ccc(Cl)cc2)c1=O,u,36*,u,23%,36,u
COc1ccccc1N1CCN(CC(O)c2ccccc2)CC1 (stereo not drawn),7%,10,4%,-9%[46.1 µM],4,7%
Cc1c(NS(=O)(=O)c2ccc(Br)cc2)c(=O)n(-c2ccccc2)n1C,u,17*,-21%,x,18,x
CCN(CC)c1ccc(/C=N\NC(=O)c2cccc3cc[nH]c23)cc1,-29%,32*,3%,-8%,43*,u
O=C(COC(=O)c1ccccc1O)Nc1ccc(S(=O)(=O)N2CCCCC2)cc1,-12%,2,9%,-11%[46.1 µM],1,x
CN(C)S(=O)(=O)N(CC(=O)NCCSc1ccccc1)c1ccccc1,x,x,x,-5%[46.1 µM],x,2%[46.1 µM]
